Compound activity deposited in PubChem by National Center for Advancing Translational Sciences (NCATS).
This excerpt belongs to a sample that is enriched for hits.
HT1080-NT tox: kills 2HG-producing HT-1080-NT fibrosarcoma cells | HT-1080-NT fibrosarcoma viability, CellTiter-Glo ATP luminescence, 48 h | Potency, µM (top dose mostly 46.1 µM), most hits filed as cytotoxic | 360,000 compounds, 1.6% hits | AID 686970;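 also: NT is the 2HG producing partner of a matched IDH1 knockdown line; nearly all actives have a fitted effect of over 55% in size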
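Viability of the 2HG-overproducing fibrosarcoma line after 48 hours of compound exposure at 37 degrees C was determined by luminescence with CellTiter-Glo, and concentration-effect curves were then fitted and categorized.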
HT1080 IDH1KD tx: kills HT-1080 cells with IDH1 knockdown | HT-1080 IDH1 knockdown viability, ATP luminescence, 48 h | Potency, µM (titrated, usually from 46.1 µM), hits mostly cytotoxic | 360,000 compounds, 2% hits
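Luminescent ATP read-out (CellTiter-Glo, 10 min at room temperature) after 48 h compound exposure at 37 °C gave viability of IDH1-knockdown HT-1080 cells. Activity was normalised to DMSO and cell-free wells, then fitted as concentration-response curves.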
IL1B secr inh: inhibitors of inflammasome signaling (IL-1 beta secretion) | THP-1 LPS/ATP IL-1B secretion, AlphaLISA, 16 h; stronger effect = lower value | activity change, % at 57.5 µM | 360,000 compounds, 4.7% hits; in the data active = activity change below about -50%; inconclusive = mostly about -30% to -49%
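THP-1 cells pretreated 1 hr with compounds (up to 57.5 uM final), then stimulated with LPS (250 ng/mL final) plus ATP (1.25 mM final); secreted IL-1B measured by AlphaLISA after 16 hr, decreased signal indicating inhibition.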
12-LOX inh: blocks human arachidonate 12S-lipoxygenase; P18054; purified 12hLO, xylenol orange hydroperoxide absorbance; 580,000 compounds, 1.1% hits; Potency, µM (titrated, usually from 108 µM), actives largely listed as inhibitors
Target sequence (P18054 whole entry, looked up): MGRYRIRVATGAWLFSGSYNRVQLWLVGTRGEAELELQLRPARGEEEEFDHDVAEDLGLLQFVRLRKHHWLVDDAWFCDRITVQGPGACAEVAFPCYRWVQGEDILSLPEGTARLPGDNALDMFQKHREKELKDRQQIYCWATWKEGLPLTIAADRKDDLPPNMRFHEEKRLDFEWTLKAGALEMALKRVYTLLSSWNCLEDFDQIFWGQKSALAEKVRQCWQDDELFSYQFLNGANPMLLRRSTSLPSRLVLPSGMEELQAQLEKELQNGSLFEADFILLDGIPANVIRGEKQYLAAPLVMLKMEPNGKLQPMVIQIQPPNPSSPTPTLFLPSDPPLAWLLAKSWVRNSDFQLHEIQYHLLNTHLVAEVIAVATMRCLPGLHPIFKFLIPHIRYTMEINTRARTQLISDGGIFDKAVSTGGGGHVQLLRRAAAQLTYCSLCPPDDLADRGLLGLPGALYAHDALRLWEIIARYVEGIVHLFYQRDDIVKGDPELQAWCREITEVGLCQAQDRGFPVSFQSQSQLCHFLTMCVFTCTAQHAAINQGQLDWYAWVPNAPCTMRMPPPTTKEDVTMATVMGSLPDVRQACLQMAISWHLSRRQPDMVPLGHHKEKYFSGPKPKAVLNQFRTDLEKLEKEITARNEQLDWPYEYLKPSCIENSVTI
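Purified human 12hLO at 150 nM in 25 mM Hepes, 0.01% Triton X-100, pH 7.0, preincubated 15 min at room temperature with compound. Reaction started with 40 uM arachidonic acid, 30 min at room temperature. Hydroperoxide measured by Fe-xylenol orange, 573/405 nm absorbance ratio.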
TDP1 cell CPT: growth inhibition of DT40 Tdp1-/-;hTDP1 cells with camptothecin (screen for TDP1 inhibitors); Potency, µM (doses to about 46.2 µM), actives largely listed as inhibitors; AID 686979; chicken DT40 Tdp1-/-;hTDP1 cells + 20 nM CPT, ATP luminescence, 48 h; 420,000 compounds, 12% hits; also: nearly all actives have a fitted effect of over 55% in size
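Cell growth measured by CellTiter-Glo luminescence after a minimum 48 h, 37 C compound exposure with 20 nM CPT in Tdp1-knockout DT40 cells stably expressing hTDP1, seeded 400/well; qHTS titration format.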
TDP1 cell noCPT: qHTS for Inhibitors of human tyrosyl-DNA phosphodiesterase 1 (TDP1): qHTS in cells in absence of CPT | DT40 Tdp1-/- hTDP1 cells, no CPT, ATP luminescence, 48 h | Potency, µM (doses to about 46.2 µM), usual class: inhibitors | 420,000 compounds, 15% hits | AID 686978, 2013; also: nearly all actives have a fitted effect of over 55% in size
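Cells were dispensed at 400 per well, compounds added by pin tool, plates incubated ≥48 hr at 37 °C, then CellTiter-Glo added for 30 min at room temperature before luminescence reading. Line: DT40 Tdp1-/- complemented with hTDP1; camptothecin omitted.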
A number is an active result; [ ] = another dose, or the depositor's remark. Unless noted, calls follow the shape of the dose curve; as a rule, active = well fitted curve in the direction sought with a large enough effect; inconclusive = small, poorly fitted or top-dose-only effect, or another doubt; inactive = no such curve, though single readings can be large; an effect the other way counts as inactive or inconclusive.

`O=CNNC(=S)Nc1cc(Cl)cc(Cl)c1` gave 12-LOX inh inactive.
`Cc1nc2ccccc2c(=O)n1/N=C/c1c(O)ccc2oc3c(c12)CCCC3` gave HT1080-NT tox inactive, HT1080 IDH1KD tx inactive, IL1B secr inh inactive, 12-LOX inh inconclusive, TDP1 cell CPT 20.6µM and TDP1 cell noCPT 18.4µM.
Screening COc1ccc(-c2cc(C(F)(F)F)n3nc(C(=O)NCCCn4ccnc4)cc3n2)cc1 returned HT1080-NT tox inactive, HT1080 IDH1KD tx inactive, IL1B secr inh -59, 12-LOX inh inactive, TDP1 cell CPT inactive and TDP1 cell noCPT inconclusive.
Screening C=CC[C@]12CC=CC(=O)[C@@]1(O)O[C@H](c1ccc(OC)c(OC)c1)[C@H]2C returned HT1080-NT tox inactive, HT1080 IDH1KD tx inactive, IL1B secr inh -114.5, 12-LOX inh inactive, TDP1 cell CPT 10.3µM and TDP1 cell noCPT 5.8µM.
For CCOc1cc(C2C(C(=O)OC)=C(C)NC3=C2C(=O)c2ccccc23)cc(Cl)c1O (stereo not drawn) the results were 12-LOX inh inactive, TDP1 cell CPT inconclusive and TDP1 cell noCPT 18µM.
For N#Cc1ccc(/C=C/C(=O)c2cc3ccccc3o2)cc1 the results were 12-LOX inh inactive.
Fc1cc(F)cc(-c2oncc2-c2nnnn2-c2ccccc2)c1 was read as HT1080-NT tox inactive, HT1080 IDH1KD tx inactive, IL1B secr inh inactive, 12-LOX inh inactive, TDP1 cell CPT inactive and TDP1 cell noCPT inactive.
`CC(NC(=O)c1ccco1)c1nc(-c2ccccc2)no1` (stereo not drawn) gave HT1080-NT tox inactive, HT1080 IDH1KD tx inactive, IL1B secr inh inactive, 12-LOX inh inactive, TDP1 cell CPT inactive and TDP1 cell noCPT inactive.
`Cc1cc(C)c(CN2CCC3(CC2)Cc2ccccc2CNC3=O)c(C)c1` gave 12-LOX inh inactive[6.33 µM].
For CC(=O)Nc1cccc(-c2cc(NC(C)=O)c3ncc(-c4cccc(C(F)(F)F)c4)n3c2)c1 the results were HT1080-NT tox inactive, HT1080 IDH1KD tx inactive, IL1B secr inh inactive, 12-LOX inh inactive, TDP1 cell CPT 26µM and TDP1 cell noCPT 23µM.
Screening Cc1ccc(-n2nc(C(=O)Nc3ccc(C)c(F)c3)c(=O)n(C)c2=O)cc1 returned 12-LOX inh inactive, TDP1 cell CPT inactive and TDP1 cell noCPT inactive.
Fc1ccccc1CNCCC(Cc1ccccc1)c1ccc2c(c1)OCO2 (stereo not drawn) was read as HT1080-NT tox 16.4µM, HT1080 IDH1KD tx inconclusive, IL1B secr inh -97.8, 12-LOX inh inactive, TDP1 cell CPT inconclusive and TDP1 cell noCPT inconclusive.
For CN1CCN(/C=N/c2c(C#N)cnn2C)CC1 the results were HT1080-NT tox inactive, HT1080 IDH1KD tx inactive, IL1B secr inh inactive, 12-LOX inh inactive, TDP1 cell CPT inactive and TDP1 cell noCPT inactive.
O=C(OCC(=O)N1CCOCC1)c1ccccc1OCc1ccccc1 was read as HT1080-NT tox inactive[9.24 µM], HT1080 IDH1KD tx inactive, IL1B secr inh inactive, 12-LOX inh inactive, TDP1 cell CPT inactive and TDP1 cell noCPT inactive.
O=C(Nc1ccccc1)Nc1ccccc1Br was read as HT1080-NT tox inactive, HT1080 IDH1KD tx inactive, IL1B secr inh inactive, 12-LOX inh 11µM, TDP1 cell CPT 15µM and TDP1 cell noCPT inconclusive.
Screening O=C(CCCc1ccccc1)NCCS(=O)(=O)N1CCN(c2ccccc2F)CC1 returned HT1080-NT tox inactive, HT1080 IDH1KD tx inactive, IL1B secr inh inactive, 12-LOX inh inactive, TDP1 cell CPT inconclusive and TDP1 cell noCPT 18µM.
For CCOC(=O)Cc1csc(NC(=O)c2cnc3sc(C)cn3c2=O)n1 the results were HT1080-NT tox inactive, HT1080 IDH1KD tx inactive, IL1B secr inh inactive, 12-LOX inh inactive, TDP1 cell CPT inconclusive and TDP1 cell noCPT 20.6µM.
Cc1c2c(cc3c1[nH]c1ccccc13)C=NCC2 was read as HT1080-NT tox inactive, HT1080 IDH1KD tx inconclusive, IL1B secr inh -73.0, 12-LOX inh inactive, TDP1 cell CPT inconclusive and TDP1 cell noCPT 23.1µM.
Screening Cc1ccc(Nc2ccc(S(N)(=O)=O)cc2[N+](=O)[O-])cc1 returned 12-LOX inh inactive.
`CC1(C)C2CCC1(C)C(NC(=O)CCNC(=O)C1CCCC1)C2` (stereo not drawn) gave 12-LOX inh inactive.
`COc1ccc(NC(=O)c2cc(-c3cc(F)ccc3OCC3CCCO3)n[nH]2)cc1OC` (stereo not drawn) gave HT1080-NT tox inactive, HT1080 IDH1KD tx inconclusive, IL1B secr inh -81, 12-LOX inh inactive, TDP1 cell CPT inconclusive and TDP1 cell noCPT 21µM.
Cc1ccc(NC(=O)C(OC(=O)c2ccc(NC(N)=O)cc2)c2ccccc2)cc1Cl (stereo not drawn) was read as HT1080-NT tox inconclusive, HT1080 IDH1KD tx inconclusive, IL1B secr inh -53.0, 12-LOX inh inactive, TDP1 cell CPT inconclusive and TDP1 cell noCPT inconclusive.
Screening Cc1cc(C(=O)COc2ccc(C#N)cc2)c(C)n1C1CC1 returned HT1080-NT tox inactive, HT1080 IDH1KD tx inactive, IL1B secr inh inactive, 12-LOX inh inactive, TDP1 cell CPT inconclusive and TDP1 cell noCPT 18.4µM.
Screening CC(C)(C)N=Cc1c(O)ccc2oc3c(c12)CCCC3 returned HT1080-NT tox inconclusive, HT1080 IDH1KD tx inactive, IL1B secr inh inactive, 12-LOX inh inactive, TDP1 cell CPT inactive and TDP1 cell noCPT inactive.
For COc1ccccc1COCC(O)CN1CCCCC1CO (stereo not drawn) the results were HT1080-NT tox inactive, HT1080 IDH1KD tx inactive, IL1B secr inh inactive, 12-LOX inh inconclusive, TDP1 cell CPT inactive and TDP1 cell noCPT inactive.
For COc1ccc(C)cc1NC(=O)C(=O)c1cn(CC(=O)N2CCOCC2)c2ccccc12 the results were 12-LOX inh inactive.
`CC(C)(C)Nc1nc2nonc2nc1NC(C)(C)C` gave HT1080-NT tox inconclusive, HT1080 IDH1KD tx inconclusive, IL1B secr inh -68, 12-LOX inh inactive, TDP1 cell CPT 16µM and TDP1 cell noCPT inconclusive.
Screening CCOC(=O)c1ccccc1NS(=O)(=O)c1ccc(OCC)cc1 returned HT1080-NT tox 7.1µM, HT1080 IDH1KD tx 2.2µM, IL1B secr inh inactive, 12-LOX inh inactive, TDP1 cell CPT 7.9µM and TDP1 cell noCPT 13µM.
